# Data taken from article PMC5540273 (PLoS ONE, 2017).
# Columns and labels:
# Conditions in all cases: concentration: 1 μM, replicates: in singlicate; n = 1
# [1] = system: T1, PKAC-beta
# T1 construct: gene PRKACB
# [2] = system: PKMYT1
# [3] = system: PKN1
# [4] = system: PKN2
# [5] = system: PLK1
# [6] = system: PLK2
# [7] = system: PLK3
# [8] = system: PLK4
# [9] = system: PRKCD
# [10] = system: PRKCE
# 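Further: KINOMEscan kinase panel screen.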
SMILES,%Inh [1] [%],%Inh [2] [%],%Inh [3] [%],%Inh [4] [%],%Inh [5] [%],%Inh [6] [%],%Inh [7] [%],%Inh [8] [%],%Inh [9] [%],%Inh [10] [%]
O=C(Nc1n[nH]c2nc(-c3ccco3)c(Br)cc12)C1CCN(Cc2ccccc2)C1.O=C(O)[C@H](O)[C@@H](O)C(=O)O (centres unmarked) [SB-742034],15,8,0,41,3,24,5,22,35,1
Fc1ccc(-c2nn3cccc(F)c3c2-c2ccncc2)cc1 [GW475620],47,11,9,11,9,69,0,3,19,6
COc1ccc(Nc2nccc(NCCNC(=O)Nc3cc(C)ccc3C)n2)cc1 [GSK1379899],0,2,30,0,0,0,0,0,10,0
CNc1nc(-c2ccc3c(N)n[nH]c3c2)cc(N2C[C@@H](C(=O)Nc3ccccc3)CC[C@H]2C)n1 [GSK2298859],66,0,0,0,0,0,0,0,16,0
CS(=O)(=O)CCNCc1nc(-c2ccc3ncnc(Nc4ccc5c(cnn5Cc5ccccc5)c4)c3c2)cs1.Cl.Cl [GW569716],3,6,0,15,0,0,0,13,0,11
CC[C@@H]1CO[C@H](C(=O)Nc2ccccc2)CN1c1cc(-c2ccc3c(N)n[nH]c3c2)nc(NC)n1 [GSK2376236],73,0,85,0,0,0,0,0,0,3
COc1ccc2cc(-c3nc(-c4ccccc4C(C)C)[nH]c3-c3ccncc3)ccc2c1 [SB-660566],3,7,24,0,0,0,0,4,0,0
Cc1nccc(-c2c(-c3ccc(F)cc3)ncn2CCCN2CCOCC2)n1.Cl [SB-282975],0,0,19,1,44,21,5,3,31,11
FC(F)(F)c1ccccc1-c1cc(-c2c[nH]nc2-c2ccccn2)ccn1 [GW679396],17,5,0,12,1,0,0,1,6,11
Cn1cncc1-c1cc2c(Nc3ccc(OCc4ccccc4)cc3)ncnc2cn1 [GW281179],7,0,0,0,0,0,0,0,3,4
CS(=O)(=O)Cc1ccc(Nc2nccc(-c3c(-c4cccc(NC(=O)C5CCCCC5)c4)nn4ncccc34)n2)cc1 [GSK350559],0,3,10,0,15,3,13,6,0,0
CNCc1ccc2nc(NC(=O)c3ccc(C(C)(C)C)cc3)cn2c1,5,11,8,7,2,7,22,8,0,12
CS(=O)(=O)CCNCc1nc(-c2ccc3ncnc(Nc4ccc(OCc5ccccc5)c(Cl)c4)c3c2)cs1.Cl [GW582764],2,0,0,0,0,0,0,0,0,6
COc1cccc(NC(=O)Nc2ccc(C)c(-c3ccc(C(=O)Nc4ccncc4)cc3)c2)c1 [GSK1398474],0,0,0,14,0,0,0,6,15,0
CCc1ccc(-c2ccc3c(c2)-c2n[nH]cc2S(=O)(=O)N3C)cc1,12,2,0,0,6,0,7,0,0,14
CC(=O)c1c(C)c2cnc(Nc3ccc(N4CCNCC4)cn3)nc2n(C2CCCC2)c1=O,6,23,0,15,0,0,0,6,18,55
Cc1c(Cn2c3ccccc3n3c(=O)cc(N4CCOCC4)nc23)cccc1C(F)(F)F [GSK2306394],0,0,100,0,0,0,0,0,0,0
CSc1ccc(-c2nc3n(c2-c2ccncc2)CCC3)cc1 [SKF-105561],18,5,0,12,1,29,6,2,9,23
Cc1ccccc1-c1cc(-c2c[nH]nc2-c2ccccn2)ccn1 [GW680061],0,0,0,0,0,0,0,0,0,10
COc1ccc(Nc2nccc(N3CCC(NC(=O)C(C)c4ccc(Cl)cc4)CC3)n2)cc1 (centres unmarked) [GSK1379812],8,9,0,6,20,0,0,13,0,1
Cc1ccc(NC(=O)c2ccc(Cl)cc2)cc1-c1ccc(C(=O)Nc2ccncc2)cc1 [GSK1398467],0,2,2,0,0,0,0,0,3,15
Cc1ccc(-c2nc(Nc3ccncc3)c3ccccc3n2)s1 [GSK189015],18,19,26,20,0,0,0,0,15,0
CN1c2ccc(-c3ccc(C(N)=O)cc3)cc2-c2[nH]ncc2S1(=O)=O,0,0,0,0,4,3,13,0,3,12

SMILES,%Inh [1] [%],%Inh [2] [%],%Inh [3] [%],%Inh [4] [%],%Inh [5] [%],%Inh [6] [%],%Inh [7] [%],%Inh [8] [%],%Inh [9] [%],%Inh [10] [%]
Nc1nccc(-c2c(-c3ccc(F)cc3)ncn2C2CCN(Cc3ccccc3)CC2)n1 [SB-219980],0,26,0,0,12,28,10,8,0,1
CC(C)c1cc(-c2ccc3c(N)n[nH]c3c2)nc(N)n1 [GSK2250882],0,14,0,0,0,0,0,0,0,5
COc1cc2ncnc(Nc3cccc(Br)c3)c2cc1OC.Cl [GI230329],0,0,0,0,2,0,0,0,3,11
Cc1ccccc1Cn1ccn2c(=O)cc(N3CCOCC3)nc12 [GSK2269905],1,0,0,0,0,0,0,0,0,7
CC(=O)c1c(C)c2cnc(Nc3ccn(C)n3)nc2n(C2CCCC2)c1=O,0,0,0,0,0,8,0,15,0,0
COc1ccc(Nc2nccc(N3CCC(NC(=O)c4cc5ccccc5s4)C3)n2)cc1 (centres unmarked) [GSK1379738],0,3,23,0,11,0,0,3,0,17
Cn1cnc2c(N)ncnc21 [SKF-97623],0,0,0,0,0,0,0,0,0,9
COc1cccc(C2=C(Nc3cc(Cl)c(O)c(Cl)c3)C(=O)NC2=O)c1 [SB-390767],0,4,0,0,0,0,0,0,0,28
Cc1ccc(NC(=O)Nc2ccccc2F)cc1-c1ccc(C(=O)Nc2ccncc2)cc1 [GSK1398477],32,18,26,12,5,0,0,0,19,4
CCn1c(-c2ccccc2)nc2cnccc21 [SB-733416],3,30,0,0,0,0,0,0,8,22
COc1ccc(CSc2nnc(-c3ccc4c(c3)CCO4)o2)cc1,0,19,0,0,0,0,0,0,14,0
COc1cccc(CNC(=O)NC2CCN(c3ccnc(Nc4ccc(F)cc4)n3)C2)c1 (centres unmarked) [GSK1379723],0,2,4,0,0,0,0,0,0,9
CC(=O)c1cccc(NC(=O)NC2CCN(c3ccnc(Nc4ccc(F)cc4)n3)C2)c1 (centres unmarked) [GSK1379710],0,3,31,0,7,0,9,0,0,15
COC(=O)C(NC(=O)NC1CCN(c2ccnc(Nc3ccc(F)cc3)n2)C1)c1ccccc1 (centres unmarked) [GSK1379712],0,0,18,0,13,3,4,1,0,18
Cc1ccc(NC(=O)Nc2ccc(Cl)cc2)cc1-c1ccc(C(=O)Nc2ccncc2)cc1 [GSK1398472],0,5,0,0,0,0,0,0,0,21
COc1nccc(-c2c(-c3ccc(F)cc3)ncn2CCCN2CCOCC2)n1 [SB-282852],16,0,0,0,0,0,13,20,38,0
CCn1c(-c2c(N)noc2C)nc2cnccc21 [SB-737856],0,0,29,0,0,0,0,0,0,0
O=C1NC(=O)C(c2ccc(Cl)cc2)=C1Nc1cccc(Cl)c1 [SB-317651],94.7,0,15,0,4,0,30,0,12,3
COC(=O)C(Cc1ccccc1)NC(=O)NC1CCN(c2ccnc(Nc3ccc(F)cc3)n2)C1 (centres unmarked) [GSK1379714],0,0,41,0,6,0,0,12,1,20
Nc1ncnc2occ(-c3ccc4c(c3)CCN4C(=O)Cc3cc(F)ccc3F)c12 [GSK2645446],8,0,7,0,0,0,0,5,0,0
Cc1cccc2c(-c3ccncn3)c(-c3ccc(F)cc3)nn12 [GW515532],15,5,23,0,0,0,0,0,5,0
Cc1ccc(NC(=O)Nc2ccc(Cl)c(C(F)(F)F)c2)cc1-c1ccc(C(=O)Nc2ccncc2)cc1 [GSK1398470],0,0,10,25,0,0,0,0,0,0
CNC(=O)c1ccc(C)c(-n2c(C)cc(OCc3ccc(F)cc3F)c(Br)c2=O)c1,74,0,0,19,0,0,0,0,7,35

SMILES,%Inh [1] [%],%Inh [2] [%],%Inh [3] [%],%Inh [4] [%],%Inh [5] [%],%Inh [6] [%],%Inh [7] [%],%Inh [8] [%],%Inh [9] [%],%Inh [10] [%]
COc1ccc(Nc2nccc(N3CCC(NC(=O)C(C)c4ccc(Cl)cc4)C3)n2)cc1 (centres unmarked) [GSK1379735],4,0,29,0,0,0,0,0,0,5
Cc1ccc(NC(=O)Nc2ccccc2)cc1-c1ccc(C(=O)Nc2ccncc2)cc1 [GSK1398471],0,28,0,2,2,0,0,1,0,0
O=C1NC(=O)C(c2ccc(Cl)cc2)=C1Nc1ccc(O)cc1 [SB-340867],18,0,0,12,0,0,0,0,0,1
O=c1cc(N2CCOCC2)nc2n(Cc3cccc(Cl)c3Cl)c3ccccc3n12 [GSK2299009],11,32,21,0,0,0,0,7,32,3
COc1ccc(CSc2nnc(-c3ccc4ncsc4c3)o2)cc1C(F)(F)F,1,22,0,0,0,4,0,2,13,0
CCCCc1nn2ncccc2c1-c1ccnc(NC2CC2)n1 [GW684374],0,0,18,0,0,0,0,0,0,1
COc1ccc(-c2coc3ccc(-c4nnc(C)o4)cc23)cc1,8,1,7,18,0,0,0,2,5,2
Nc1cccc(-c2ccc3c(N)n[nH]c3c2)n1 [GSK2192730],0,0,37,0,0,0,0,8,0,0
O=C(Nc1n[nH]c2nc(-c3cccs3)c(Br)cc12)C1CC1 [SB-735297],2,0,0,0,9,19,7,8,7,19
COc1ccc(CSc2nnc(-c3ccc4nccn4c3)o2)cc1C(F)(F)F,26,28,3,33,0,42,16,11,20,21
CNc1cc(-c2ccc3c(N)n[nH]c3c2)nc(N)n1 [GSK2224810],0,4,10,0,0,0,0,5,0,15
O=c1cc(N2CCOCC2)nc2n(Cc3ccccc3F)ccn12 [GSK2297428],0,0,7,0,13,0,0,8,0,1
c1ccc(-c2ccnc3[nH]ccc23)cc1 [SB-693578],8,6,0,0,0,0,0,5,0,7
Fc1ccc(-c2nc3n(c2-c2ccncc2)CCS3)cc1 [GI98581],23,10,0,0,0,0,0,0,1,0
CNc1nc(-c2ccc3c(N)n[nH]c3c2)cc(N2C[C@@H](C(=O)NC3CCCCC3)OC[C@H]2C)n1 [GSK2375584],10,0,29,0,3,0,1,1,8,8
Cc1cnc(N)c(/C=C/c2cncc(C(=O)NCCc3ccc(Cl)cc3Cl)c2)c1.Cl [GSK190937],,0,7,0,0,0,0,0,8,21
O=C(Nc1n[nH]c2cc(-c3ccsc3)ccc12)C1CC1 [SB-732932],18,9,56,4,2,24,0,0,0,0
COc1ccc(Nc2nccc(-c3ccc(NC(=O)c4cc5cc(F)ccc5[nH]4)cc3)n2)cc1 [GSK1229496],0,0,13,0,0,0,0,0,0,6
NS(=O)(=O)c1cccc(N/C=C2\C(=O)Nc3ccc(S(=O)(=O)Cc4c(Cl)cccc4Cl)cc32)c1 [GSK398099],0,5,38,0,1,0,0,18,0,11
Fc1ccc(-c2nc[nH]c2-c2ccncc2)cc1 [SB-217360],0,9,0,0,9,21,36,4,8,0
CC(C)c1ccc(O)cc1Nc1ccnc2ccc(C(F)(F)F)cc12 [GW482059],16,0,36,0,0,0,0,0,0,0
Cl.Cl.Cl.N#Cc1ccc(CCNc2nccc(-c3cccc(CN4CCNCC4)c3)n2)cc1 [GSK2137462],5,18,0,2,5,5,0,6,18,76
Cc1c(Cn2c(C)c(C)n3c(=O)cc(N4CCOCC4)nc23)cccc1C(F)(F)F [GSK2328680],0,17,0,0,0,100,0,0,0,0
